Laboratory results published in PubChem BioAssay (EPA / NIEHS).
“And” between values parts separate entries of the source, which are not always exact repeats. Equal values may be shown once. Records with an inconclusive call do not appear. The source holds several records for some structures; these can differ, active in one and inactive in another. The source made the active and inactive calls. Rule for the calls, unless noted: active = hit-call score of the fitted dose curve at least 0.9, where 1 is the maximum; inactive = score below 0.9.

What was measured:
[1] = read-out: Interleukin-8 (IL8), CXCL8 (gene 3576); assay: BSK_3C_IL8: BioMAP Diversity Plus: 3C Assay for Interleukin-8 (IL8) Biomarker Activity (AID 2283020); details: primary human endothelial cells (HUVEC); actives raise or lower the signal
How it was run: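 HUVEC, 3C stimulation; 24 h compound exposure; IL-8 read by ELISA; gain or loss of signal fitted relative to DMSO control.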

[2] = read-out: Monokine induced gamma interferon (MIG), CXCL9 (gene 4283); assay: BSK_3C_MIG: BioMAP Diversity Plus: 3C Assay for Monokine induced gamma interferon (MIG) Biomarker Activity (AID 2283021); details: primary human endothelial cells (HUVEC); actives raise or lower the signal;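 for AC50: MIG protein level measured by immunoassay in the treated endothelial cultures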
How it was run: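 HUVEC, 3C system; 24 h chemical exposure; MIG by ELISA; bidirectional fit vs DMSO baseline.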

[3] = biological target: human Vitamin D Receptor (VDR), VDR (gene 7421) (UniProt P11473); assay: ATG_VDR_TRANS: Attagene TRANS-FACTORIAL HepG2 Assay for human Vitamin D Receptor (VDR) (AID 2283022; active = hit-call score of the fitted dose curve at least 0.9, where 1 is the maximum)
How it was run: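 RT-PCR/capillary electrophoresis read-out of reporter mRNA induction in transiently transfected HepG2; 24 h dosing; chimeric NR-Gal4 (TRANS format); gain-of-signal fit against DMSO baseline.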

[4] = BSK_3C_SRB: Viability Assessment in the BioMAP Diversity Plus: 3C Assay (AID 2283023); details: primary human endothelial cells (HUVEC);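 note: fitted both ways against DMSO so a hit may be signal rise or drop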
How it was run: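 HUVEC, 24 h post-dose; 10% TCA fix, 0.1% SRB stain, A560 nm. Bidirectional curve fit vs DMSO negative control.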

[5] = read-out: Matrix Metallopeptidase 1 (MMP1), MMP1 (gene 4312); assay: BSK_BE3C_MMP1: BioMAP Diversity Plus: BE3C Assay for Matrix Metallopeptidase 1 (MMP1) Biomarker Activity (AID 2283024); details: primary human bronchial epithelial cells; actives raise or lower the signal
How it was run: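 ELISA read-out of MMP1 in human lung bronchial epithelial primary cultures, 24 h post-dose; bidirectional curve fit vs DMSO baseline, gain or loss of signal scored.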

[6] = BSK_4H_SRB: Viability Assessment in the BioMAP Diversity Plus: 4H Assay (AID 2283027); details: primary human endothelial cells (HUVEC);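 note: cells exposed to compound for 24 h before staining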;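 for AC50: curves fitted both ways versus DMSO so AC50 may be loss or gain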
How it was run: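 Cytotoxicity read-out in primary human endothelial cells: after 24 h compound exposure, cells were TCA-fixed (10%), stained with 0.1% SRB and absorbance taken at 560 nm. Values fitted in both directions relative to DMSO.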

[7] = BSK_BE3C_SRB: Viability Assessment in the BioMAP Diversity Plus: BE3C Assay (AID 2283028); details: primary human bronchial epithelial cells
How it was run: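 Primary human bronchial epithelium; chemical dosing, 24 h; 10% TCA fix, 0.1% SRB stain, A560; bidirectional fit vs DMSO baseline.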

[8] = read-out: Thrombomodulin, THBD (gene 7056); assay: BSK_3C_Thrombomodulin: BioMAP Diversity Plus: 3C Assay for Thrombomodulin Biomarker Activity (AID 2283029); details: primary human endothelial cells (HUVEC); actives raise or lower the signal
How it was run: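 HUVEC, 3C conditions; compound 24 h; thrombomodulin by ELISA; bidirectional curve fit vs DMSO baseline; parallel SRB total-protein staining for cytotoxicity.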

[9] = read-out: Urokinase-type plasminogen activator receptor (uPAR), PLAUR (gene 5329); assay: BSK_4H_uPAR: BioMAP Diversity Plus: 4H Assay for Urokinase-type plasminogen activator receptor (uPAR) Biomarker Activity (AID 2283030); details: primary human endothelial cells (HUVEC); actives raise or lower the signal
How it was run: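 HUVEC, 24 h post-dose; uPAR by ELISA; bidirectional fit vs DMSO baseline.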

[10] = read-out: Vascular endothelial growth factor receptor 2 (Homo sapiens) (UniProt P35968); assay: BSK_4H_VEGFRII: BioMAP Diversity Plus: 4H Assay for Vascular endothelial growth factor receptor 2 (VEGFR2) Biomarker Activity (AID 2283031); details: primary human endothelial cells (HUVEC); actives raise or lower the signal
How it was run: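 HUVEC (human primary), 4H system; 24 h post-dose; VEGFRII by ELISA; bidirectional curve fit vs DMSO baseline; gain or loss of signal scored.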

[11] = read-out: Human Leukocyte Antigen - DR isotype (HLADR), HLA-DRA (gene 3122); assay: BSK_BE3C_HLADR: BioMAP Diversity Plus: BE3C Assay for Human Leukocyte Antigen - DR isotype (HLADR) Biomarker Activity (AID 2283032); details: primary human bronchial epithelial cells; actives raise or lower the signal
How it was run: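 Primary human bronchial epithelial cells (BE3C); 24 h chemical exposure; HLA-DR by ELISA; bidirectional curve fit vs DMSO baseline.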

[12] = read-out: Vascular cell adhesion molecule 1 (VCAM1), VCAM1 (gene 7412); assay: BSK_4H_VCAM1: BioMAP Diversity Plus: 4H Assay for Vascular cell adhesion molecule 1 (VCAM1) Biomarker Activity (AID 2283033); details: primary human endothelial cells (HUVEC); actives raise or lower the signal;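 for outcome: cell-surface VCAM-1 protein measured by ELISA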
How it was run: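 HUVEC, 24 h post-dose; VCAM-1 by ELISA. Bidirectional curve fit vs DMSO baseline. Parallel SRB total-protein stain (0.1% SRB after 10% TCA fixation, 560 nm) for cytotoxicity.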

[13] = read-out: Interferon-gamma inducible Protein 10 (IP10), CXCL10 (gene 3627); assay: BSK_BE3C_IP10: BioMAP Diversity Plus: BE3C Assay for Interferon-gamma inducible Protein 10 (IP10) Biomarker Activity (AID 2283034); details: primary human bronchial epithelial cells; actives raise or lower the signal
How it was run: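 ELISA readout of IP-10 in BE3C system: primary human bronchial epithelial cells, 24 h post-dosing; bidirectional curve fit vs DMSO baseline.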

[14] = read-out: Monokine induced gamma interferon (MIG), CXCL9 (gene 4283); assay: BSK_BE3C_MIG: BioMAP Diversity Plus: BE3C Assay for Monokine induced gamma interferon (MIG) Biomarker Activity (AID 2283035); details: primary human bronchial epithelial cells; actives raise or lower the signal;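 for outcome: MIG protein measured by ELISA in BE3C cultures after 24 h of dosing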
How it was run: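 ELISA quantified MIG after 24 h exposure of primary bronchial epithelial cultures, analysed in both directions relative to DMSO. Cytotoxicity tracked in parallel cultures by sulforhodamine B staining.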

[15] = read-out: Plasminogen activator inhibitor-1 (PAI1), SERPINE1 (gene 5054); assay: BSK_BE3C_PAI1: BioMAP Diversity Plus: BE3C Assay for Plasminogen activator inhibitor-1 (PAI1) Biomarker Activity (AID 2283037); details: primary human bronchial epithelial cells; actives raise or lower the signal
How it was run: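 ELISA read-out of PAI-1 from human bronchial epithelial primary cells, 24 h post-dosing; bidirectional curve fit vs DMSO baseline, gain or loss of signal scored.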

[16] = read-out: urokinase plasminogen activator (uPA), PLAU (gene 5328); assay: BSK_BE3C_uPA: BioMAP Diversity Plus: BE3C Assay for urokinase plasminogen activator (uPA) Biomarker Activity (AID 2283038); details: primary human bronchial epithelial cells; actives raise or lower the signal;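 for outcome: uPA protein level quantified by ELISA in cell cultures; uPA read one day after compound addition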
How it was run: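 ELISA read-out of uPA in human lung primary bronchial epithelial cultures, 24 h post-dosing. Gain or loss of signal fitted bidirectionally relative to DMSO baseline; cytotoxicity checked in parallel cultures via SRB total protein stain.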

[17] = read-out: Urokinase-type plasminogen activator receptor (uPAR), PLAUR (gene 5329); assay: BSK_BE3C_uPAR: BioMAP Diversity Plus: BE3C Assay for Urokinase-type plasminogen activator receptor (uPAR) Biomarker Activity (AID 2283039); details: primary human bronchial epithelial cells; actives raise or lower the signal;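 for outcome: uPAR protein level measured by ELISA on the cells; cells exposed to compound for one day before measurement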
How it was run: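 ELISA readout of uPAR on human lung primary bronchial epithelial cells, 24 h post-dosing. Bidirectional curve fit relative to DMSO vehicle baseline; gain or loss of signal both scored.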

[18] = read-out: Pselectin, SELP (gene 6403); assay: BSK_4H_Pselectin: BioMAP Diversity Plus: 4H Assay for Pselectin Biomarker Activity (AID 2283026); details: primary human endothelial cells (HUVEC); actives raise or lower the signal
How it was run: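 HUVEC, 24 h chemical exposure; P-selectin read by ELISA. Bidirectional curve fit vs DMSO baseline; gain or loss of signal scored.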

Sequence of human Vitamin D Receptor (VDR), VDR (gene 7421) (P11473 whole entry, looked up, the tested form may be a part): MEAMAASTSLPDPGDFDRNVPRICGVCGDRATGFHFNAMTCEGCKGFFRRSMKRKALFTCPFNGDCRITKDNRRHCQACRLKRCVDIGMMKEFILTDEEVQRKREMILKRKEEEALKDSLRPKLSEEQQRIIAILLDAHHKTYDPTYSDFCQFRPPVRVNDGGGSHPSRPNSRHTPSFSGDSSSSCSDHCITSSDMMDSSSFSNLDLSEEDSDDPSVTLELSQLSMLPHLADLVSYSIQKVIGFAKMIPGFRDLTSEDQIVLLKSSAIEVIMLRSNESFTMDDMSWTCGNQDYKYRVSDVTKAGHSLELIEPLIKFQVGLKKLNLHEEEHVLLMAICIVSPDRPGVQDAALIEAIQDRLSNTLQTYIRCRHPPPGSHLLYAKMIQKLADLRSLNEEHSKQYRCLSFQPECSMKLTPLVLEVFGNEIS

SMILES: C=CC(=O)OCCC(F)(F)C(F)(F)C(F)(F)C(F)(F)F
- outcome [1]: inactive
- outcome [2]: inactive
- outcome [3]: inactive
- outcome [4]: inactive
- outcome [5]: inactive
- outcome [6]: inactive
- outcome [7]: inactive
- AC50 [8]: 6.34 µM (active) and 21.1 µM (active)
- outcome [9]: inactive
- outcome [10]: inactive
- outcome [11]: inactive
- AC50 [12]: 21.1 µM (active)
- outcome [12]: inactive
- outcome [13]: inactive
- outcome [14]: inactive
- outcome [15]: inactive
- outcome [16]: inactive
- outcome [17]: inactive

SMILES: OCC(F)(F)C(F)(F)C(F)(F)C(F)(F)C(F)(F)C(F)(F)CO
- outcome [1]: inactive
- outcome [2]: inactive
- outcome [3]: inactive
- outcome [4]: inactive
- outcome [5]: inactive
- outcome [6]: inactive
- outcome [7]: inactive
- outcome [8]: inactive
- outcome [9]: inactive
- outcome [10]: inactive
- outcome [11]: inactive
- outcome [12]: inactive
- outcome [13]: inactive
- outcome [14]: inactive
- outcome [15]: inactive
- outcome [16]: inactive
- outcome [17]: inactive

SMILES: CCN=C1C=CC(=C(c2ccc(N(CC)CC)cc2)c2ccc(N(CC)CC)cc2)c2ccccc21
- AC50 [1]: 4.77 µM (active) and 4.29 µM (active)
- AC50 [2]: 2.92 µM (active) and 3.32 µM (active)
- AC50 [4]: 1.6 µM (active) and 1.67 µM (active)
- AC50 [5]: 3.21 µM (active)
- outcome [5]: inactive
- AC50 [18]: 1.46 µM (active) and 957 nM (active)
- AC50 [6]: 1.76 µM (active) and 1.74 µM (active)
- AC50 [8]: 4.54 µM (active) and 3.14 µM (active)
- AC50 [9]: 4.99 µM (active) and 2.26 µM (active)
- outcome [10]: inactive
- AC50 [11]: 1.85 µM (active) and 1.69 µM (active)
- AC50 [12]: 2.13 µM (active) and 2.05 µM (active)
- AC50 [13]: 2.46 µM (active) and 2.22 µM (active)
- AC50 [14]: 2.48 µM (active) and 2.92 µM (active)
- AC50 [15]: 716 nM (active) and 210 nM (active)
- AC50 [16]: 2.03 µM (active)
- outcome [16]: inactive
- AC50 [17]: 1.93 µM (active) and 1.74 µM (active)

SMILES: O=S(=O)(O)CCC(F)(F)C(F)(F)C(F)(F)C(F)(F)C(F)(F)C(F)(F)C(F)(F)C(F)(F)F
- outcome [1]: inactive
- outcome [2]: inactive
- AC50 [4]: 25.6 µM (active)
- outcome [4]: inactive
- AC50 [5]: 11.1 µM (active) and 15.4 µM (active)
- outcome [18]: inactive
- outcome [6]: inactive
- outcome [7]: inactive
- outcome [8]: inactive
- outcome [9]: inactive
- outcome [10]: inactive
- AC50 [11]: 20.4 µM (active) and 25.3 µM (active)
- outcome [12]: inactive
- AC50 [13]: 16.8 µM (active) and 24.1 µM (active)
- outcome [14]: inactive
- AC50 [15]: 8.09 µM (active)
- outcome [15]: inactive
- outcome [16]: inactive
- outcome [17]: inactive

SMILES: O=C(O)CCC(F)(F)C(F)(F)C(F)(F)F
- outcome [1]: inactive
- outcome [2]: inactive
- outcome [3]: inactive
- outcome [4]: inactive
- outcome [5]: inactive
- outcome [6]: inactive
- outcome [7]: inactive
- outcome [8]: inactive
- outcome [9]: inactive
- outcome [10]: inactive
- outcome [11]: inactive
- outcome [12]: inactive
- outcome [13]: inactive
- outcome [14]: inactive
- outcome [15]: inactive
- outcome [16]: inactive
- outcome [17]: inactive

SMILES: COC(F)(C(F)F)C(F)(F)F (stereo not given)
- outcome [1]: inactive
- outcome [2]: inactive
- outcome [3]: inactive
- outcome [4]: inactive
- outcome [5]: inactive
- outcome [6]: inactive
- outcome [8]: inactive
- outcome [9]: inactive
- outcome [10]: inactive
- outcome [11]: inactive
- outcome [12]: inactive
- outcome [13]: inactive
- outcome [14]: inactive
- outcome [15]: inactive
- outcome [16]: inactive
- outcome [17]: inactive
